According to the supplement of paper PMC10646978:
± gives the standard deviation.

Legend:
Conditions in all cases: modulator concentration 10 µM
[1] = tested on: RAW-Dual (murine macrophage reporter line); test: NF-kB reporter (SEAP) activity fold change vs agonist alone; higher = enhanced NF-kB activity
Method in brief: (§1)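 RAW-Dual murine macrophage reporter cells were seeded at 50 000 per well in 384-well plates and pre-incubated 1 hour at 37 °C with compound pin-transferred to 10 μM final. After 1 hour, a PRR agonist was added and cells incubated overnight. Supernatant NF-κB (SEAP, QUANTI-Blue, 620 nm absorbance) and IRF (Lucia luciferase, QUANTI-Luc, luminescence) signals were divided by the mean agonist-only control on the same plate to give fold change. Two replicate plates were averaged, with errors by propagation.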

[2] = tested on: RAW-Dual (murine macrophage reporter line); test: IRF reporter (Lucia luciferase) activity fold change vs agonist alone; higher = enhanced IRF activity
Method in brief: as §1

[3] = tested on: RAW-Dual (murine macrophage reporter line); test: viability score (confluency relative to resting cells, overnight) (fraction); higher = more viable, active = viable (0.7 or more)
Method in brief: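 RAW-Dual macrophages in 384-well plates were treated overnight with compound at 10 μM final. IncuCyte imaging recorded confluency, and IncuCyte software built two confluency masks across every imaged well. The viability score expresses confluency relative to resting cells and was judged against a cutoff, which a compound met only if both masks exceeded 70% of resting cells.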

[4] = agonist: CpG ODN 1826 0.5 ug/mL

Structure (SMILES) | NF-kB reporter [1, 4] | NF-kB reporter ([1]; agonist: LPS 0.1 ug/mL) | NF-kB reporter ([1]; agonist: MPLA […]) | IRF reporter ([2]; agonist: 3'3'-cGAMP 10 ug/mL) | IRF reporter ([2]; agonist: LPS 0.1 ug/mL) | IRF reporter ([2]; agonist: MPLA […]) | viability score [3]
Cc1cccc(Cn2c(=O)c3nscc3n(Cc3ccc(F)c(F)c3)c2=O)c1 | 1.14 ± 0.099 | 1.09 ± 0.087 | 1.21 ± 0.11 | 0.997 ± 0.048 | 1.01 ± 0.093 | 0.899 ± 0.22 | 0.995 (active)
Clc1ccccc1C=NNc1nc(-c2ccccc2)cc(-c2ccccc2)n1 | 1.15 ± 0.11 | 1.1 ± 0.073 | 1.79 ± 0.07 | 1.2 ± 0.23 | 1.04 ± 0.065 | 1.65 ± 0.29 | 1 (active)
O=C1OC(c2ccc3ccccc3c2)=NC1=Cc1ccc(Cl)c([N+](=O)[O-])c1 | 0.973 ± 0.079 | 1.07 ± 0.067 | 0.881 ± 0.053 | 0.976 ± 0.03 | 1.53 ± 0.14 | 1.16 ± 0.2 | 1.01 (active)
O=C1c2cccc3c2[C@H](CCC3)CN1[C@@H]1CN2CCC1CC2 [Prestw-1783] | 0.953 ± 0.06 | 0.913 ± 0.13 | 0.788 ± 0.031 | 0.63 ± 0.024 | 0.824 ± 0.044 | 0.752 ± 0.08 | 0.995 (active)
O=C(NCCN1CCN(c2ccc(Cl)cc2)CC1)c1ccncc1 | 0.974 ± 0.076 | 0.99 ± 0.076 | 1.01 ± 0.027 | 1.01 ± 0.053 | 1.02 ± 0.081 | 0.986 ± 0.097 | 0.998 (active)
CSCCC(NC(=O)C(=Cc1ccccc1)NC(=O)c1ccco1)C(=O)O (stereo unspecified) | 0.764 ± 0.066 | 0.842 ± 0.054 | 0.936 ± 0.081 | 1.05 ± 0.05 | 1.33 ± 0.081 | 1.49 ± 0.14 | 1 (active)
CCC(CNC(=O)Cc1c(F)cccc1Cl)(OC)c1ccccc1 (stereo unspecified) | 0.854 ± 0.06 | 0.911 ± 0.091 | 1.06 ± 0.062 | 0.955 ± 0.074 | 1.09 ± 0.2 | 1.17 ± 0.37 | 0.825 (active)
N#Cc1c(N=Cc2ccc(Br)cc2)sc2c1CCCC2 | 0.782 ± 0.075 | 1 ± 0.067 | 0.964 ± 0.033 | 0.896 ± 0.14 | 0.96 ± 0.041 | 1 ± 0.077 | 1 (active)
C=CCNC(=O)COc1ccccc1C | 0.782 ± 0.073 | 0.887 ± 0.042 | 0.985 ± 0.086 | 1.05 ± 0.048 | 1.36 ± 0.082 | 1.48 ± 0.16 | 1 (active)
Cc1c(C)n2c3c(=O)n(CC=Cc4ccccc4)c(=O)n(C)c3nc2n1CCOCCO | 0.702 ± 0.046 | 1.16 ± 0.091 | 1.03 ± 0.17 | 0.98 ± 0.055 | 1.03 ± 0.063 | 1.09 ± 0.085 | 0.955 (active)
O=C(NCC1CCCN1c1nccs1)C1CC1 (stereo unspecified) | 0.946 ± 0.045 | 1.02 ± 0.12 | 1.13 ± 0.084 | 0.973 ± 0.07 | 1.03 ± 0.23 | 1.18 ± 0.54 | 0.99 (active)
NC(=O)N1CCC(CC(=O)N2CCC([C@H]3c4ncc(Br)cc4CCc4cc(Cl)cc(Br)c43)CC2)CC1 | 0.342 ± 0.047 | 0.434 ± 0.12 | 0.615 ± 0.19 | 0.325 ± 0.012 | 0.889 ± 0.23 | 1.2 ± 0.17 | 0.0582 (inactive)
CSCCC(NC(C)=O)C(=O)N1CCC(n2c(C)nc3ccccc32)C1 (stereo unspecified) | 1.07 ± 0.063 | 0.96 ± 0.074 | 0.952 ± 0.025 | 0.98 ± 0.04 | 0.968 ± 0.086 | 0.957 ± 0.25 | 1 (active)
